“And” between values parts separate entries of the source, which are not always exact repeats. Equal entries are not always repeated. Out of some 360,000 compounds screened, about 11,000 (3.1%) were called active. Many of the other results were omitted from the sample, so actives are more common in it than they were. A number with no mark means an inactive call. Rule as the data show it: active = activity change below about -30%; inactive = the rest.
% is scaled to controls: 0 for no effect and ±100 for the full control effect.

Sequence of D(1A) dopamine receptor (Homo sapiens) (P21728 whole entry, looked up): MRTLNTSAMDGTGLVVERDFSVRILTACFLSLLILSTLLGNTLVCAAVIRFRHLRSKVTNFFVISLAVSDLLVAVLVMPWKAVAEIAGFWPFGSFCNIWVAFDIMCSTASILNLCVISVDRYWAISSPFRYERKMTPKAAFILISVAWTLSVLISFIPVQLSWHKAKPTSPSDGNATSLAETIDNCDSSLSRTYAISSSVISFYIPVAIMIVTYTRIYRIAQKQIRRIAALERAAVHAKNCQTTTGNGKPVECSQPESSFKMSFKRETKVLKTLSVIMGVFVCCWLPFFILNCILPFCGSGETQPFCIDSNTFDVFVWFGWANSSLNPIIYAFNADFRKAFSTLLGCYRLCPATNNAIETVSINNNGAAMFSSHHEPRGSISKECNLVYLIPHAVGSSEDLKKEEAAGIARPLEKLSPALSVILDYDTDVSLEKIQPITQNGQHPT

In this test the target is D(1A) dopamine receptor (Homo sapiens) (UniProt P21728). The experiment in a line: Antagonist of Human D 1 Dopamine Receptor: qHTS. The note with it: HEK293 TREx D1 cells, calcium flux, dopamine EC80; at 10 µM; hits give low values. Summed up:
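Cells carrying a force-coupled, tetracycline-inducible human D1 receptor report calcium flux. Each well gets a 10 s baseline, compound with 180 s monitoring, then an EC80 dopamine stimulus with a second 180 s kinetic read.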
Turning to `CCOc1ccc(CNCCSc2nnnn2C)cc1`, the activity change, negative = inhibition is -2.56%. Take `O=C(NCCCNc1ccc([N+](=O)[O-])cc1Cl)c1ccccc1F`: the activity change, negative = inhibition is -30.1% (active).

With `Cc1cccc(C)c1NC(=O)c1ccc(CN2CCc3ccccc3C2)cc1`, the activity change, negative = inhibition is -14.8%. On to `COc1ccc(CN2CCCC(C(=O)c3ccc(Cl)cc3)C2)cc1Cn1cncn1` (stereo not drawn), for which the activity change, negative = inhibition is -13.5%.

`COc1ccccc1NC(=O)CCC(=O)N1CC(C)Oc2ccc(C)cc21` (stereo not drawn): the activity change, negative = inhibition is 7.34% and 2.65%. In the case of `COc1ccc(NC(=O)CCNS(=O)(=O)c2ccc3c(c2)CCCC(=O)N3)cc1Cl`, the activity change, negative = inhibition was 1.62%. As for `CCC(C(=O)Nc1cc(OC)ccc1OC)n1c(=O)c(C(F)(F)F)nc2ccccc21` (stereo not drawn), the activity change, negative = inhibition is -23.6%.

Turning to `COCCCNCCOCCOc1ccc(Cl)cc1Br`, the activity change, negative = inhibition is -34.7% (active). Take `N/C(=N\OC(=O)CCc1ccccc1)c1ccc(Cl)cc1`: the activity change, negative = inhibition was -6.68%. For `COc1ccc(NC(=O)COCc2cc(-c3ccco3)on2)cc1`, the activity change, negative = inhibition is 8.36%. As for `COc1ccc(-n2nnc(-c3nsc(NC(=O)c4ccc(C)c(C)c4)n3)c2C)cc1Cl`, the activity change, negative = inhibition was 2.45%. Next, `CCOc1cc(C(=S)N2CCOCC2)ccc1OS(=O)(=O)c1ccc(Br)cc1`: -30.6% (active); `COc1ccc(NC(=O)CN2CCCN(Cc3ccccc3)S2(=O)=O)cc1`: -2.48%. Next, `NS(=O)(=O)c1ccc(NC(=O)COc2ccc(S(=O)(=O)NC3CCCCC3)cc2)cc1`: 9.54%; `COc1ccc(-c2[nH]c3c(c2-c2c(-n4cccc4)n(C)c(=O)n(C)c2=O)c(=O)n(C)c(=O)n3C)cc1`: 1.12%; `CCOC(=O)c1c(NC(=O)/C=C/c2ccc(OC)cc2)sc2c1CCC(C)C2` (stereo not drawn): -4.93%. In the case of `Cc1ccc(NC(=O)CCNC(=O)c2ccc([N+](=O)[O-])cc2)cc1S(=O)(=O)N1CCOCC1`, the activity change, negative = inhibition is 4.33%. As for `COc1ccc(CCN2C(=O)N(c3cccc(OC)c3)C(=O)C2CC(=O)Nc2ccccc2)cc1` (stereo not drawn), the activity change, negative = inhibition is -1.1%. As for `c1ccc(-c2csc(N3CCc4ccccc4C3)n2)cc1`, the activity change, negative = inhibition was 4.74%. Next, `CS(=O)(=O)c1ccc(-c2nnc(NC(=O)c3ccc4c(c3)OCCO4)o2)cc1`: -10.1%; `COc1cccc(CNc2nccn(-c3ccc(OC)c(OC)c3)c2=O)c1`: 6.9%.

`O=C(Cn1c(=O)n(-c2ccc(F)cc2)c(=O)c2sccc21)Nc1cccc(C(F)(F)F)c1`: the activity change, negative = inhibition is 10.9%. Next, `CNC(=O)CN1C(=O)c2cccnc2Sc2ccccc21`: 2.47%; `COc1ccc(S(=O)(=O)c2c(Nc3cccc(Cl)c3)sc(C(=O)c3ccccc3)c2N)cc1`: -73.9% (active). As for `CCc1nn(CC(=O)NCC(C)c2ccccc2)c(=O)c2cc3occc3n12` (stereo not drawn), the activity change, negative = inhibition was -32.7% (active).

On to `FC(F)(F)c1cc(Nc2nc3ccccc3c3nncn23)ccc1Cl`, for which the activity change, negative = inhibition was -0.606%. Under `Cc1cccc(N2CCN(C(=O)c3ccc(Nc4nc5ccccc5n5nnnc45)cc3)CC2)c1C` stands -6.91%. Regarding `COc1ccc(CNC(=O)c2cc3c(s2)-c2ccccc2OC3)cc1`, the activity change, negative = inhibition is -24.1%. On to `CCOc1cc(NC(=S)NCCCN(C)C)c(OCC)cc1NC(=O)C1CC1`, for which the activity change, negative = inhibition was -3.38%. Under `CC(C)(C)NCCCOc1ccc(Cl)cc1C(C)(C)C` stands -4.49%. In the case of `Cn1c(CNC(=O)c2ccccc2F)nnc1SCc1ccc(F)cc1`, the activity change, negative = inhibition was 26.9%. `COC(=O)c1ccc(NC(=O)CCc2c(C)nn(-c3ccc(N4CCCC4)nn3)c2C)cc1`: the activity change, negative = inhibition is -3.84%.

On to `O=C(c1ccco1)N1CCN(C(=O)C2CC(c3ccc(F)cc3)=NO2)CC1` (stereo not drawn), for which the activity change, negative = inhibition is -3.06%. Consider `Cc1ccc2nsnc2c1NC(=O)c1ccccc1[N+](=O)[O-]`, for which the activity change, negative = inhibition is 7.5%. As for `CC(Nc1nc(N2CCCC2)nc2ccccc12)c1ccccc1` (stereo not drawn), the activity change, negative = inhibition was -25.4%.

As for `O=C(Nc1ncccc1O)c1ccc(C(=O)c2ccccc2)cc1`, the activity change, negative = inhibition is -8.68%. Turning to `CCC(C)Nc1oc(-c2ccc(COc3ccc(Cl)cc3)o2)nc1C#N` (stereo not drawn), the activity change, negative = inhibition is -2.28%. Under `O=C(Cn1cnc2c(cnn2-c2ccc(F)cc2)c1=O)NCCc1ccccc1` stands -6.16%; under `O=C(OCC(=O)N1CCc2ccccc21)c1ccc([N+](=O)[O-])cc1`, -13%; under `CC(C)(C)N1C(=O)[C@H]2[C@@H](c3ccc(Br)cc3)N3C(=O)N(c4cccc(Cl)c4)C(=O)[C@@]3(C)[C@H]2C1=O`, -17.7%.

Consider `CCCCn1c(CNC(=O)C23CC4CC(CC(C4)C2)C3)nnc1SCC(=O)Nc1ccc(C)cc1`, for which the activity change, negative = inhibition is 1.21%. Regarding `Cn1c(=O)c(=O)n(C)c2cc(S(=O)(=O)NCCN3CCN(c4ccccc4F)CC3)ccc21`, the activity change, negative = inhibition is -46.1% (active). As for `Cc1ccc(C)c(S(=O)(=O)N2CC(=O)Nc3ccccc32)c1`, the activity change, negative = inhibition is -34.4% (active). For `NC(=O)N1CCCC1C(=O)Nc1ccc(Cl)c(Cl)c1` (stereo not drawn), the activity change, negative = inhibition is -6.92%. Take `COc1ccccc1C(=O)OCC(=O)NCCNC(=O)COC(=O)c1ccccc1OC`: the activity change, negative = inhibition was 9.27%. Under `Cc1ccc(C(=O)OCC(=O)NCc2cc(C)c(O)c(C)c2)cc1S(=O)(=O)N1CCCCC1` stands -93.9% (active). Next, `O=C(Cc1ccc(Cl)cc1)Nc1ccc2nn(-c3ccc(Cl)cc3)nc2c1`: -2.04%; `CC1CCN(C(=S)c2cccc([N+](=O)[O-])c2)CC1`: -12.4%.

Take `CN(c1ccc(C(=O)N2CCc3ccccc3C2)cc1)S(C)(=O)=O`: the activity change, negative = inhibition is 1.19%. As for `Cc1nn2c(=O)cc(COC(=O)CNC(=O)c3ccc(F)cc3)nc2s1`, the activity change, negative = inhibition is -1.13%. Under `O=C1Nc2cc(Cl)c(Cl)cc2N(O)N1c1cc(Cl)cc(Cl)c1` stands -76.7% (active); under `O=C(Nc1ccc(OC(F)(F)F)cc1)c1cc2c(=O)n3ccccc3nc2s1`, -3.02%; under `CN1CCN(C(=O)c2ccc(NS(=O)(=O)c3ccccc3)cc2)CC1`, -3.19%. Turning to `Cn1c(=O)c(C(=O)O)nn(-c2ccccc2)c1=O`, the activity change, negative = inhibition was -4.78%. Under `CC(=O)c1cc(C#N)c(N2CCCCC2)nc1C` stands -36.9% (active); under `CCOC(=O)N1CCN(CC(=O)n2c(C)c(C)c3ccccc32)CC1`, 6.89%; under `CC(=O)N1CCCc2cc(S(=O)(=O)CCC(=O)N3CCN(c4ccccc4)CC3)ccc21`, -0.97%. For `CCOc1c(OC)cccc1C(=O)NCC1(c2ccccc2)CCCC1`, the activity change, negative = inhibition was 19%. Consider `NC(=O)c1ccc(NC(=O)COC(=O)c2c3c(nc4ccccc24)/C(=C\c2ccc4c(c2)OCO4)CCC3)cc1`, for which the activity change, negative = inhibition was -7.23%. With `CCOc1ccc(OCC)c(NC(=O)CN(c2ccc(C)cc2)S(=O)(=O)c2c(C)n[nH]c2C)c1`, the activity change, negative = inhibition is -7.76%.

Regarding `O=S(=O)(c1ccc2c(c1)OCCO2)N1CCN(S(=O)(=O)c2cc(F)ccc2F)CC1`, the activity change, negative = inhibition was -3.7%. Next, `CCn1cc2nc(SCc3cccc(F)c3)n(CCc3ccccc3)c(=O)c2n1`: 11.7%.

With `CS(=O)(=O)N1CCN(c2ccc(C(=O)NC3C4CC5CC(C4)CC3C5)cc2[N+](=O)[O-])CC1` (stereo not drawn), the activity change, negative = inhibition was -9.31%. Turning to `c1ccc(C2CNCc3c2ccc2ccccc32)cc1` (stereo not drawn), the activity change, negative = inhibition is -39.2% (active). On to `Cc1ccc(CNC(=O)c2c(O)nc3c(C)cccn3c2=O)cc1`, for which the activity change, negative = inhibition is 16.2%. Next, `CC(C)(C)c1ccc(C(CC(=O)O)NS(=O)(=O)Cc2ccccc2)cc1` (stereo not drawn): -2.49%. Next, `CCOC(=O)c1c(S(=O)(=O)NCC(=O)Nc2ccc(Cl)c(C(F)(F)F)c2)c(C)n(C)c1C`: -17.1%; `C#CCOCCOCCOCCNc1nc(N2CCN(C(=O)[C@H](CCC(=O)O)n3cc(C(N)CO)nn3)CC2)nc(N2CCN(C(=O)[C@H](CCCCN)n3cc(C(N)[C@H](C)CC)nn3)CC2)n1` (stereo partly drawn): -39.7% (active). Take `COc1cc(/C=N/O)ccc1OCc1ccc([N+](=O)[O-])cc1`: the activity change, negative = inhibition was -35.1% (active). As to `CN(CC(=O)Nc1cccc(C(F)(F)F)c1)S(=O)(=O)c1cccs1`, the activity change, negative = inhibition was -18.7%. Consider `O=S(=O)(Oc1ccccc1C(=S)N1CCOCC1)c1ccc(Cl)cc1`, for which the activity change, negative = inhibition is -1.41%. Regarding `COc1ccccc1NC(=O)Cn1cnc2ccc(S(=O)(=O)N3CCC(C)CC3)cc2c1=O`, the activity change, negative = inhibition was 0.0222%.

Consider `O=C(Nc1cccc([N+](=O)[O-])c1)Nn1cnnc1`, for which the activity change, negative = inhibition was -44.2% (active). With `COc1ccccc1CNS(=O)(=O)c1ccc2c(c1)NC(=O)CS2`, the activity change, negative = inhibition is 7.86%. With `Cc1ccc(C(=O)Cc2nnc(C)s2)cc1`, the activity change, negative = inhibition was 7.19%.

Consider `Cc1nn(CC(=O)NCCc2ccccc2)c(=O)c2c1sc1ccccc12`, for which the activity change, negative = inhibition was -1.1%. Take `COc1cccc(CNC(=O)C2CCC(CNS(=O)(=O)c3cccs3)CC2)c1` (stereo not drawn): the activity change, negative = inhibition is -1.65%. `COC(=O)c1cccc(Cn2nnc3sc4c(c3c2=O)CCC(C(C)(C)C)C4)c1` (stereo not drawn): the activity change, negative = inhibition was 7.77%. Regarding `CCOC(=O)c1c(C)[nH]c(C2=NNC(=NC(C)COC)SC2)c1C` (stereo not drawn), the activity change, negative = inhibition is -30% (active). As to `NS(=O)(=O)c1ccc(CCNc2nc(C(F)(F)F)nc3ccccc23)cc1`, the activity change, negative = inhibition is -36% (active).

Take `CCN(c1cccc(C)c1)S(=O)(=O)c1ccc(-c2coc(C)n2)cc1`: the activity change, negative = inhibition is -16.9%. Turning to `O=CN1CCN(C(=O)c2ccc(Br)o2)CC1`, the activity change, negative = inhibition is -36.1% (active).

With `Cc1ccc(Cl)cc1N(C)C(=O)C1CCCN(c2ncnc3onc(-c4ccc(F)cc4)c23)C1` (stereo not drawn), the activity change, negative = inhibition was 3.58%.

For the origin of these results see PubChem BioAssay AID504652 (National Center for Advancing Translational Sciences (NCATS), 2011).
